# In PubChem BioAssay (Tox21):
# A number with no mark means an inactive call. Records with an inconclusive call do not appear. A call without a number means that no potency is given here. Active and inactive are the calls of the source. Calls come from the whole dose curve; as a rule, active = well fitted curve in the direction sought with a large enough effect in the repeat runs; inconclusive = weak or mixed curves; inactive = no such curve, though single readings can be large; an effect the other way counts as inactive or inconclusive.
# Key:
# [1] = A CellTox Green Cytotoxicity Assay to monitor cytotoxicity in HEK293 cells - 32 hour (AID 1224881); note: nearly all actives have a fitted effect of over 40% in size; note: potency is the fitted concentration of half-maximal effect
# Procedure, shortened: (§1)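 Fluorescence intensity, read at 0, 8, 16, 24, 32 and 40 h of compound treatment, reflected dye binding to DNA of dead HEK293 cells; compounds (23 nL, DMSO) were added 5 h after plating cells with reagent.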
# [2] = A CellTox Green Cytotoxicity Assay to monitor cytotoxicity in HepG2 cells - 0 hour (AID 1224882); note: nearly all actives have a fitted effect of over 35% in size
# Procedure, shortened: (§2)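 Using 1536-well format, dye-containing HepG2 suspension was seeded, allowed 5 h at 37 C/5% CO2, dosed by pintool with compounds, positive and negative controls, and imaged for fluorescence across 40 h.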
# [3] = A CellTox Green Cytotoxicity Assay to monitor cytotoxicity in HepG2 cells - 32 hour (AID 1224883); note: nearly all actives have a fitted effect of over 50% in size
# Procedure, shortened: as §2
# [4] = qHTS RealTime-Glo MT Cell Viability Assay in HepG2 cells - 16 hour (AID 1224885); note: nearly all actives have a fitted effect of over 50% in size
# Procedure, shortened: (§3)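 Real-time, nonlytic viability: 600 HepG2 cells/well mixed with NanoLuc enzyme plus prosubstrate; 5 h settle, compound (DMSO) added by pintool; luminescence monitored over 40 h at 37 C.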
# [5] = qHTS RealTime-Glo MT Cell Viability Assay in HEK293 cells - 24 hour (AID 1224886); note: top concentration of the series differs between compounds; nearly all actives have a fitted effect of over 50% in size
# Procedure, shortened: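 Cells + reagent dispensed (600 cells/well, HEK293) → 5 h at 37 C/5% CO2 → 23 nL compound in DMSO pinned → 40 h at 37 C → luminescence read at 0, 8, 16, 24, 32, 40 h.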
# [6] = qHTS RealTime-Glo MT Cell Viability Assay in HEK293 cells - 8 hour (AID 1224887); note: top concentration of the series differs between compounds; nearly all actives have a fitted effect of over 50% in size
# Procedure, shortened: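 Viable HEK293 cells reduce a cell-permeant prosubstrate; the product diffuses out and is consumed by NanoLuc in the medium to give light. Compounds went in after a 5 h incubation and plates were read over the treatment course.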
# [7] = A CellTox Green Cytotoxicity Assay to monitor cytotoxicity in HEK293 cells - 16 hour (AID 1224888); note: nearly all actives have a fitted effect of over 35% in size
# Procedure, shortened: as §1
# [8] = A CellTox Green Cytotoxicity Assay to monitor cytotoxicity in HepG2 cells - 8 hour (AID 1224890); note: nearly all actives have a fitted effect of over 45% in size
# Procedure, shortened: as §2
# [9] = A CellTox Green Cytotoxicity Assay to monitor cytotoxicity in HEK293 cells - 8 hour (AID 1224884); note: nearly all actives have a fitted effect of over 35% in size
# Procedure, shortened: as §1
# [10] = qHTS RealTime-Glo MT Cell Viability Assay in HepG2 cells - 0 hour (AID 1224889); note: nearly all actives have a fitted effect of over 50% in size
# Procedure, shortened: as §3
SMILES,Potency [1],outcome [2],Potency [3],Potency [4],Potency [5],Potency [6],Potency [7],Potency [8],Potency [9],outcome [10],cytotoxicity increase [1],cytotoxicity increase [9],activity change [7]
CCN(CC)CCOC(=O)C(O)(c1ccccc1)c1ccccc1,inactive,inactive,inactive,inactive,inactive,inactive,inactive,inactive,,,,,
O=S1(=O)OCCO1,inactive,inactive,inactive,inactive,inactive,inactive,inactive,,,,,,
CNC(=O)O/N=C(/CSC)C(C)(C)C,inactive,inactive,inactive,,inactive,,inactive,inactive,inactive,inactive,,,
Cn1c(CCCC(=O)O)nc2cc(N(CCCl)CCCl)ccc21,inactive,inactive,inactive,inactive,inactive,inactive,,,,inactive,,,
CCC(=O)OC1(c2ccccc2)CCN(C)CC1,inactive,inactive,inactive,inactive,inactive,inactive,inactive,inactive,,inactive,,,
CON(C)C(=O)Nc1ccc(Br)c(Cl)c1,inactive,inactive,inactive,,,inactive,inactive,inactive,inactive,inactive,,,
ClC(Cl)(Cl)Cl,inactive,inactive,inactive,,inactive,inactive,,inactive,inactive,inactive,,,
C=C1CC[C@@]2(O)[C@H]3Cc4ccc(O)c5c4[C@@]2(CCN3CC2CC2)[C@H]1O5,inactive,inactive,inactive,,inactive,inactive,,inactive,inactive,inactive,,,
O=C1CCCCC1Cl (configuration not stated),inactive,inactive,inactive,,inactive,inactive,inactive,inactive,inactive,inactive,,,
COC1=CC(=O)O[C@@H](/C=C/c2ccccc2)C1,inactive,inactive,inactive,,inactive,inactive,inactive,inactive,inactive,inactive,,,
CCCCCCCCSC(=O)Oc1cc(Cl)nnc1-c1ccccc1,inactive,inactive,inactive,inactive,inactive,inactive,inactive,inactive,,inactive,,,
CCc1cc(OC)c(C[C@H](C)N)cc1OC,inactive,inactive,inactive,,inactive,,inactive,,inactive,inactive,,,
NC(=O)OCCCc1ccccc1,inactive,inactive,inactive,,inactive,inactive,inactive,inactive,inactive,inactive,,,
CCCOc1nn(C(=O)NS(=O)(=O)c2ccccc2C(=O)OC)c(=O)n1C,inactive,inactive,inactive,inactive,inactive,inactive,inactive,inactive,,inactive,,,
CCNc1nc(Cl)nc(NC(C)(C)C)n1,inactive,inactive,inactive,inactive,inactive,inactive,inactive,,,inactive,,,
O=P(O)(O)CN(CP(=O)(O)O)CP(=O)(O)O,,inactive,inactive,,,,,inactive,,inactive,21.6% [at 15.8 µM],30% [at 15.8 µM],"27.1% [at 15.8 µM, active compounds read high]"
CS(=O)(=O)c1ccc(C(=O)C2C(=O)CCCC2=O)c(Cl)c1COCC(F)(F)F,inactive,inactive,inactive,,inactive,inactive,inactive,inactive,inactive,inactive,,,
CC(=NC#N)N(C)Cc1ccc(Cl)nc1,inactive,inactive,inactive,,inactive,inactive,inactive,,inactive,inactive,,,
CCCCCCC1CCOC1=O (configuration not stated),inactive,inactive,inactive,inactive,inactive,inactive,inactive,inactive,,inactive,,,
N#CN=C1SCCN1Cc1ccc(Cl)nc1,inactive,inactive,inactive,,inactive,inactive,inactive,inactive,inactive,,,,
CCN[C@H](C)Cc1cccc(C(F)(F)F)c1,inactive,inactive,inactive,,inactive,inactive,inactive,,,inactive,,,
O=C(O)c1c(Cl)ccc2cc(Cl)cnc12,inactive,inactive,inactive,inactive,inactive,,inactive,,,inactive,,,

SMILES,Potency [1],outcome [2],Potency [3],Potency [4],Potency [5],Potency [6],Potency [7],Potency [8],Potency [9],outcome [10],cytotoxicity increase [1],cytotoxicity increase [9],activity change [7]
CCOC(=O)CCl,inactive,,inactive,inactive,inactive,inactive,inactive,inactive,inactive,inactive,,,
CCNP(=S)(OC)O/C(C)=C/C(=O)OC(C)C (configuration not stated),inactive,inactive,inactive,inactive,inactive,,inactive,,,inactive,,,
CNC(=O)Oc1ccccc1C(C)C,inactive,inactive,inactive,inactive,inactive,inactive,,inactive,,inactive,,,
CCNc1nc(NCC)nc(SC)n1,inactive,,inactive,inactive,inactive,inactive,inactive,inactive,inactive,inactive,,,
Clc1ccc(C(Cl)(Cl)Cl)cn1,34.7 µM (active),inactive,inactive,inactive,inactive,,,inactive,,inactive,,,
C=C(C)[C@H]1CN[C@H](C(=O)O)[C@H]1CC(=O)O,inactive,inactive,inactive,inactive,inactive,,inactive,,,inactive,,,
Clc1nc(Cl)nc(Nc2ccccc2Cl)n1,inactive,inactive,inactive,inactive,inactive,,,inactive,,inactive,,,
NNC(N)=O,inactive,inactive,inactive,inactive,inactive,,inactive,inactive,,,,,
O=C(O)CBr,inactive,,inactive,inactive,inactive,inactive,inactive,inactive,inactive,inactive,,,
CC(C)NCC(O)c1ccc([N+](=O)[O-])cc1 (configuration not stated),inactive,,inactive,inactive,inactive,inactive,inactive,inactive,inactive,,,,
O=[N+]([O-])CCO,inactive,inactive,,inactive,inactive,,,inactive,inactive,,,,
C=CCCC#N,inactive,,inactive,inactive,inactive,inactive,inactive,inactive,inactive,inactive,,,
NC1(c2ccccc2)CCCCC1,inactive,inactive,inactive,,inactive,inactive,,,,,,,
COc1ccccc1OC,inactive,inactive,inactive,inactive,inactive,,inactive,,,inactive,,,
ClCC1CO1 (configuration not stated),inactive,,inactive,inactive,inactive,inactive,inactive,inactive,inactive,inactive,,,
CCOC(=O)Nc1cccc(OC(=O)Nc2ccccc2)c1,inactive,inactive,,inactive,inactive,inactive,inactive,inactive,inactive,,,,
CN=CNc1ccc(C)cc1C,inactive,inactive,inactive,,inactive,inactive,,inactive,,inactive,,,
CC1=C2[C@H]3OC(=O)[C@@H](C)[C@@H]3CC[C@@]2(C)C=CC1=O,inactive,,inactive,inactive,inactive,inactive,inactive,inactive,inactive,inactive,,,
CC(C)(N)Cc1ccc(Cl)cc1,inactive,inactive,inactive,,inactive,inactive,inactive,inactive,,inactive,,,
CCC1(c2ccccc2)CCC(=O)NC1=O (configuration not stated),inactive,,inactive,inactive,inactive,inactive,inactive,inactive,inactive,inactive,,,
N#CC(Br)(Br)C(N)=O,inactive,inactive,,inactive,inactive,,inactive,inactive,,,,,
CC(C)(N)Cc1ccccc1Cl,inactive,inactive,inactive,inactive,inactive,inactive,,inactive,,inactive,,,
